Reference: PubChem BioAssay (Tox21)
Records with an inconclusive call do not appear. Where a call stands in place of a potency, no number is given. Active and inactive are the calls of the source. Calls follow the shape of the full dose curve.

Test system: not listed separately
Test: Nuclear factor erythroid 2-related factor 2/antioxidant responsive element (Nrf2/ARE) small molecule agonists: luciferase reporter gene qHTS assay in human keratinocytes (AID 1919969)
Conditions: KeratinoSens HaCaT ARE-luciferase, luminescence, 24 h; series mostly up to 92.4 µM
Also: nearly all actives have a fitted effect of over 35% in size.
Potency is read from the fitted curve at half-maximal effect.

Compound	activity, positive = activation	Potency
C=CC(=C)CC/C=C(\C)CCC=C(C)C	7.55% [at 19 µM] (inactive)	
C[C@H](CCC(=O)O)[C@H]1CC[C@H]2[C@@H]3[C@H](O)C[C@@H]4C[C@H](O)CC[C@]4(C)[C@H]3C[C@H](O)[C@]12C		inactive
CC(C)C[P+](C)(CC(C)C)CC(C)C		inactive
CCCCCCCCCCCCCCCCCCN(C)C		inactive
CCOC(=O)O[C@H](C)OC(=O)c1ccc2c(c1)cc(C(=O)NC1CCN(C(C)C)CC1)n2Cc1cc(-c2ccc(Cl)s2)on1		inactive
CC(=O)Nc1cccc(C)c1		inactive
O=C(NCCN1CCOCC1)c1ccc(Cl)cc1		inactive
CCCCCCCCCCCCCOP(=O)(O)O		inactive
CCCC(C)C		inactive
Cc1[nH]c(=O)c(C#N)cc1-c1ccc2nccn2c1		inactive
CCO		inactive
CC(=O)Nc1ccc(OCC(O)CNC(C)C)cc1 (stereo not given)		inactive
O=C(NS(=O)(=O)/C=C/c1ccccc1)c1ccc(F)cc1Cl		27.3 µM (active)
CCOC(=O)CCCCCCCCC(=O)OCC		inactive
CC(C)OC(=O)C(C(=O)OC(C)C)=C1SC=CS1		inactive
O=C(CN1CCN(Cc2ccc3c(c2)OCO3)CC1)N1c2ccccc2Sc2ccccc21		inactive
CC(=O)Oc1ccc(C(C)=O)cc1		inactive
Cc1ccc(C(=O)Oc2ccc(C(O)CNC(C)(C)C)cc2OC(=O)c2ccc(C)cc2)cc1 (stereo not given)		inactive
Oc1ccc(Cl)c2cccnc12		0.668 µM (active)
CCCCCCCC/C=C\CCCCCCCCOCCO		inactive

Compound	activity, positive = activation	Potency
CC(=O)OC(C)c1ccccc1 (stereo not given)		inactive
O=S(=O)(Cl)c1c(Cl)cccc1Cl		inactive
CCOC(=O)CC1(C)OCC(C)O1 (stereo not given)		inactive
C1CC(COCC2CO2)CCC1COCC1CO1 (stereo not given)		61.1 µM (active)
CCCCCCCCCCC(=O)O		inactive
O=C1OCc2ccccc21		inactive
CC1(C)C(=O)N(CO)C(=O)N1CO		inactive
CCCC(c1cc(C(C)(C)C)c(O)cc1C)c1cc(C(C)(C)C)c(O)cc1C		inactive
O=C(O)CNCC(=O)O	-2.08% [at 8.39 µM] (inactive)	
CCCS(=O)c1ccc2nc(NC(=O)OC)[nH]c2c1 (stereo not given)		inactive
O=C(OCc1ccccc1)C(=O)OCc1ccccc1		inactive
C/C=C(\C)C#N		inactive
Cl[Si](Cl)(c1ccccc1)c1ccccc1		inactive
N=C(N)c1ccc(OCCCOc2ccc(C(=N)N)cc2)cc1		inactive
COC(=O)C(C)O (stereo not given)		inactive
CCc1nccnc1CC	0.453% [at 19 µM] (inactive)	
C=CC(=O)OCCCCCCCCCC		inactive
CO[Si](CCCNc1ccccc1)(OC)OC		inactive
CCCCCCCCCCCCCCCCOS(=O)(=O)O		inactive
CC(C)(c1ccc(Oc2ccc3c(c2)C(=O)OC3=O)cc1)c1ccc(Oc2ccc3c(c2)C(=O)OC3=O)cc1		inactive

Target: Gonadotropin-releasing hormone receptor (Homo sapiens) (UniProt P30968)
Sequence (P30968 whole entry, looked up): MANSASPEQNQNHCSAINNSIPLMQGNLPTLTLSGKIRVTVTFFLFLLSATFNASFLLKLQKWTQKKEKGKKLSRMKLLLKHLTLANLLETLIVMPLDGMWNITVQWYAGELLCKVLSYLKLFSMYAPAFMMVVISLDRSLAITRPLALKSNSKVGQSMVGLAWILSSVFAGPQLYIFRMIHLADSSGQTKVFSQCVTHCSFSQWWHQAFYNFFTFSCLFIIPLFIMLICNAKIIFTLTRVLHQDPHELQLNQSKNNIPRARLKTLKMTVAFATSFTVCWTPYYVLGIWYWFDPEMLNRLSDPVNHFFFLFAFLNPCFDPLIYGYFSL
Test: Human gonadotropin-releasing hormone receptor (GnRHR) small molecule agonists, calcium flux assay in GnRHR-HEK293 cells (AID 1920063)
Conditions: calcium flux fluorescence, agonist mode; series mostly up to 57.6 µM
Method in brief: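 Agonist activity was measured as intracellular calcium flux in HEK293 cells engineered to stably express human GnRHR. After dye loading for 1 hour at 37 C, compounds in DMSO were added and fluorescence was followed for 3 minutes.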

Compound	activity change	Potency
C=CC(=C)CC/C=C(\C)CCC=C(C)C	1.61% [at 11.8 µM, active compounds read high] (inactive)	
C[C@H](CCC(=O)O)[C@H]1CC[C@H]2[C@@H]3[C@H](O)C[C@@H]4C[C@H](O)CC[C@]4(C)[C@H]3C[C@H](O)[C@]12C		inactive
CC(C)C[P+](C)(CC(C)C)CC(C)C		inactive
CCCCCCCCCCCCCCCCCCN(C)C		inactive
CCOC(=O)O[C@H](C)OC(=O)c1ccc2c(c1)cc(C(=O)NC1CCN(C(C)C)CC1)n2Cc1cc(-c2ccc(Cl)s2)on1		inactive
CC(=O)Nc1cccc(C)c1		inactive
O=C(NCCN1CCOCC1)c1ccc(Cl)cc1		inactive
CCCCCCCCCCCCCOP(=O)(O)O		inactive
CCCC(C)C		inactive
Cc1[nH]c(=O)c(C#N)cc1-c1ccc2nccn2c1		inactive
CCO		inactive
CC(=O)Nc1ccc(OCC(O)CNC(C)C)cc1 (stereo not given)		inactive
O=C(NS(=O)(=O)/C=C/c1ccccc1)c1ccc(F)cc1Cl		inactive
CCOC(=O)CCCCCCCCC(=O)OCC		inactive
CC(C)OC(=O)C(C(=O)OC(C)C)=C1SC=CS1		inactive
O=C(CN1CCN(Cc2ccc3c(c2)OCO3)CC1)N1c2ccccc2Sc2ccccc21		inactive
CC(=O)Oc1ccc(C(C)=O)cc1		inactive
Cc1ccc(C(=O)Oc2ccc(C(O)CNC(C)(C)C)cc2OC(=O)c2ccc(C)cc2)cc1 (stereo not given)		0.0535 µM (active)
Oc1ccc(Cl)c2cccnc12		inactive
CCCCCCCC/C=C\CCCCCCCCOCCO		inactive

Compound	activity change	Potency
CC(=O)OC(C)c1ccccc1 (stereo not given)		inactive
O=S(=O)(Cl)c1c(Cl)cccc1Cl		inactive
CCOC(=O)CC1(C)OCC(C)O1 (stereo not given)		inactive
C1CC(COCC2CO2)CCC1COCC1CO1 (stereo not given)		inactive
CCCCCCCCCCC(=O)O		inactive
O=C1OCc2ccccc21		inactive
CC1(C)C(=O)N(CO)C(=O)N1CO		inactive
CCCC(c1cc(C(C)(C)C)c(O)cc1C)c1cc(C(C)(C)C)c(O)cc1C		inactive
O=C(O)CNCC(=O)O	0.0589% [at 5.22 µM, active compounds read high] (inactive)	
CCCS(=O)c1ccc2nc(NC(=O)OC)[nH]c2c1 (stereo not given)		inactive
O=C(OCc1ccccc1)C(=O)OCc1ccccc1		inactive
C/C=C(\C)C#N		inactive
Cl[Si](Cl)(c1ccccc1)c1ccccc1		inactive
N=C(N)c1ccc(OCCCOc2ccc(C(=N)N)cc2)cc1		inactive
COC(=O)C(C)O (stereo not given)		inactive
CCc1nccnc1CC	-0.658% [at 11.8 µM, active compounds read high] (inactive)	
C=CC(=O)OCCCCCCCCCC		inactive
CO[Si](CCCNc1ccccc1)(OC)OC		inactive
CCCCCCCCCCCCCCCCOS(=O)(=O)O		inactive
CC(C)(c1ccc(Oc2ccc3c(c2)C(=O)OC3=O)cc1)c1ccc(Oc2ccc3c(c2)C(=O)OC3=O)cc1		inactive
